The source made the active and inactive calls.
Legend:
[1] = optical density shifts of acrAB sulA E. coli – strain DRC41, OD650, 48 h, E. coli filamentation inducer project, primary screen (AID 1152); conditions: higher = more signal, called active from +8 up or from −8 down;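 further: E. coli MC1000 strain DRC41 lacking acrAB efflux pump and sulA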
[2] = probe aLefty1 binding on compound microarray – biochemical, small-molecule microarray, 635/667 nm fluorescence, primary screen (AID 1153); conditions: higher = more signal;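 further: score merges spot fluorescence with signal-to-noise ratio from the scanned slide images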
[3] = plasmodial surface anion channel blockers, osmotic lysis – cell-based, P. falciparum Indochina, OD700, 1 h, primary screen (AID 1154); conditions: P. falciparum Indochina infected RBC osmotic lysis, higher = more signal, called active from +8 up or from −8 down
[4] = plasmodial surface anion channel blockers, osmotic lysis – cell-based, P. falciparum Indochina, OD700, 2 h, primary screen (AID 1155);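 further: lysis reports solute entry through the parasite surface anion channel PSAC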; conditions: P. falciparum Indochina infected erythrocytes, higher = more signal, called active from +8 up or from −8 down
[5] = changes in parasitized red cell lysis, either direction – P. falciparum Indochina, OD700, 3 h, PSAC antagonist project, primary screen (AID 1156); conditions: P. falciparum-infected erythrocytes, osmotic lysis, higher = more signal, called active from +8 up or from −8 down
[6] = plasmodial surface anion channel blockers, osmotic lysis – cell-based, P. falciparum Indochina, OD700, 18 h, primary screen (AID 1157); conditions: P. falciparum Indochina infected erythrocytes, osmotic lysis OD700, 18 h; higher = more signal, called active from +8 up or from −8 down
[7] = S6 kinase pathway phospho-S6 level changes – cell-based, A549, cytoblot, luminescence, serum-stimulated, primary screen (AID 1158); conditions: 5 h, higher = more signal;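 further: serum-stimulated A549 lung adenocarcinoma cells; signal is phosphorylated S6 detected by cytoblot immunostaining with HRP secondary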
[8] = target: NADPH oxidase 2 (Homo sapiens) (UniProt P04839); assay: compounds shifting NOX2 Amplex Red fluorescence – cell-based, HEK293-NOX2, PMA-stimulated, NOX inhibitor project, primary screen (AID 1159); conditions: 45 min, higher = more signal, called active from +8 up or from −8 down; further: test concentration not given here
[9] = target: NADPH oxidase 4 (Homo sapiens) (UniProt Q9NPH5); assay: compounds shifting NOX4 Amplex Red fluorescence – cell-based, HEK293-NOX4, tetracycline-induced, NOX inhibitor project, primary screen (AID 1160); conditions: HEK293-NOX4, Amplex Red H2O2 fluorescence, 45 min; higher = more signal, called active from +8 up or from −8 down
[10] = target: NADPH oxidase 5 (Homo sapiens) (UniProt Q96PH1); assay: compounds shifting NOX5 Amplex Red fluorescence – cell-based, HEK293-NOX5, NOX inhibitor project, primary screen (AID 1161); conditions: HEK293-NOX5, ionomycin, 45 min, higher = more signal
[11] = compound effects on lung adenocarcinoma cell viability – A549, calcein-AM fluorescence, 48 h, basal, profiling panel (AID 1162); conditions: higher = more signal; further: test concentration not given here
[12] = compound effects on differentiated 3T3-L1 adipocyte viability – cell-based, 3T3-L1 adipocytes, calcein-AM fluorescence, 48 h, basal, profiling panel (AID 1163); conditions: 3T3-L1 adipocytes viability, higher = more signal; further: test concentration not given here
[13] = compound effects on hepatocellular carcinoma cell viability – HepG2, calcein-AM fluorescence, 48 h, basal, profiling panel (AID 1164); conditions: higher = more signal; further: test concentration not given here
[14] = compound effects on multiple myeloma cell viability – MM1S, calcein-AM fluorescence, 48 h, basal, profiling panel (AID 1165); conditions: higher = more signal; further: test concentration not given here
[15] = calcein-AM signal in unstimulated myeloma cells – cell-based, calcein-AM fluorescence, 48 h, PK04 Diversity Set, profiling panel (AID 1166); conditions: RPMI8226 myeloma viability, higher = more signal;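 further: cells grown under basal conditions without added stimulus; test concentration not given here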
[16] = JC-1 mitochondrial signal, unstimulated HepG2 cells – cell-based, JC-1 fluorescence, 24 h, 100 nL compound, profiling panel (AID 1167); conditions: HepG2 mitochondrial potential, higher = more signal; further: test concentration not given here
[17] = JC-1 mitochondrial signal, unstimulated adipocytes – cell-based, JC-1 fluorescence, 3T3-L1 adipocytes, 24 h, 100 nL compound, profiling panel (AID 1168); conditions: JC-1 mitochondrial fluorescence, higher = more signal, called active from +8 up or from −8 down; further: test concentration not given here
[18] = JC-1 mitochondrial signal, unstimulated myeloma cells – cell-based, JC-1 fluorescence, RPMI8226, 24 h, 100 nL compound, profiling panel (AID 1169); conditions: JC-1 mitochondrial potential fluorescence, higher = more signal; further: test concentration not given here
[19] = JC-1 mitochondrial signal, unstimulated MM1S myeloma – cell-based, JC-1 fluorescence, 24 h, 100 nL compound, profiling panel (AID 1170); conditions: MM1S mitochondrial potential, higher = more signal; further: test concentration not given here
[20] = resazurin metabolic signal in A549 cells – cell-based, resazurin fluorescence, 24 h, PK04 Diversity Set, profiling panel (AID 1171); conditions: A549 viability, higher = more signal, called active from +8 up or from −8 down; further: test concentration not given here

Sequence of NADPH oxidase 2 (Homo sapiens) (P04839 whole entry, looked up): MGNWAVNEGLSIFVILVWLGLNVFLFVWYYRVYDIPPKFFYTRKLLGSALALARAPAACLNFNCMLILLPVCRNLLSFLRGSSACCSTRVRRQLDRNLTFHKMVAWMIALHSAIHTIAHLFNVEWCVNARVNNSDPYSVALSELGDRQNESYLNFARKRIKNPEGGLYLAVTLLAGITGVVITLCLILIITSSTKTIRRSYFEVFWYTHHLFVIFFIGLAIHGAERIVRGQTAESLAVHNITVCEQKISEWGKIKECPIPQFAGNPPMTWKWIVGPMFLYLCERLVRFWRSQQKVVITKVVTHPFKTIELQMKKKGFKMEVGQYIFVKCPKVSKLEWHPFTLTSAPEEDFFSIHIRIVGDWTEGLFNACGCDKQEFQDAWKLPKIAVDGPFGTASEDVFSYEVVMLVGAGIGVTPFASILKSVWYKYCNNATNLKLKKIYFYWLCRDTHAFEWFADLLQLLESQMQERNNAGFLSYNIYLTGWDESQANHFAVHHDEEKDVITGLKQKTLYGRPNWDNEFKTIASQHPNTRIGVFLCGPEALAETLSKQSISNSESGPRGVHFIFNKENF
Sequence of NADPH oxidase 4 (Homo sapiens) (Q9NPH5 whole entry, looked up): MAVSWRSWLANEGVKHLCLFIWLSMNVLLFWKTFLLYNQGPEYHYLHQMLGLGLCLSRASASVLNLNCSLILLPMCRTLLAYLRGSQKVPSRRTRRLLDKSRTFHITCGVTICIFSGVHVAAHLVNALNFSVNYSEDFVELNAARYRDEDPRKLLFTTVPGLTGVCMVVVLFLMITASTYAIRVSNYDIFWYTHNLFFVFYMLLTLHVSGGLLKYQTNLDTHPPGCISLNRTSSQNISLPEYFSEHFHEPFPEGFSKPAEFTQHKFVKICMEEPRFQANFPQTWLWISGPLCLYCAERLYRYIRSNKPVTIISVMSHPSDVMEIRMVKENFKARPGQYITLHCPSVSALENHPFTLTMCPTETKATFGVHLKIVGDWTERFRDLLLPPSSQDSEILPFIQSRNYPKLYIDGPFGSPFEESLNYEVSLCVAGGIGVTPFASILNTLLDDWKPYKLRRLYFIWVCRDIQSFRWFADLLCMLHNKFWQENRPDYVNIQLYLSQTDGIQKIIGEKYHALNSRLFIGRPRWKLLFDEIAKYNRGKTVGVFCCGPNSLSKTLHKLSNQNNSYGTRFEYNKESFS
Sequence of NADPH oxidase 5 (Homo sapiens) (Q96PH1 whole entry, looked up): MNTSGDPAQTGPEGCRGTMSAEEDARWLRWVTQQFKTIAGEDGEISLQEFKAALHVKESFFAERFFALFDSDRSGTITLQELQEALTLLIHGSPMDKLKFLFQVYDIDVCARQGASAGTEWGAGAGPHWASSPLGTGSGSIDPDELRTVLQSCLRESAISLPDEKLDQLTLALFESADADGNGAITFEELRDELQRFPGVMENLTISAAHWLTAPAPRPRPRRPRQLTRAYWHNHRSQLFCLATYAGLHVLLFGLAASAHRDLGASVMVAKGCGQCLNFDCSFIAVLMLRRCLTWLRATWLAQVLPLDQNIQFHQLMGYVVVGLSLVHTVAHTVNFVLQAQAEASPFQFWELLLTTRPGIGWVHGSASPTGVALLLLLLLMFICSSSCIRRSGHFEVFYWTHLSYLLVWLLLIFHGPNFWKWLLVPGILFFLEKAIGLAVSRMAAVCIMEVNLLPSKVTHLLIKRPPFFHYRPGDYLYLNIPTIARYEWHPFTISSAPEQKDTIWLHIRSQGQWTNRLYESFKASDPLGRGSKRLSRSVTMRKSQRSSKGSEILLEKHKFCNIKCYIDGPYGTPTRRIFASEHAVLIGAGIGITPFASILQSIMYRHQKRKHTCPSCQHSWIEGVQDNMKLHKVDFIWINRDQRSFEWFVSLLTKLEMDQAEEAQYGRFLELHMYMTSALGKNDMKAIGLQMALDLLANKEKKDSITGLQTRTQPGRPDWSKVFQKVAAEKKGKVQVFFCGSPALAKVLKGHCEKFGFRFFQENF

Structure (SMILES)	z-score [1]	composite z-score [2]	z-score [3]	z-score [4]	z-score [5]	z-score [6]	z-score [7]	z-score [8]	z-score [9]	z-score [10]	z-score [11]	z-score [12]	z-score [13]	z-score [14]	z-score [15]	z-score [16]	z-score [17]	z-score [18]	z-score [19]	z-score [20]
CC(C)[Si](C#CCCCC#N)(O[C@H](c1ccccc1)c1cn(Cc2cccc(Cl)c2)nn1)C(C)C	1.65 (inactive)	0.0496	0.614 (inactive)	1.24 (inactive)	-0.187 (inactive)	1.04 (inactive)	0.573	-6.2 (inactive)	0.194 (inactive)	0.528	-1.13	-0.75	-0.626	-0.883	-4.19	6.65	-0.108 (inactive)	-0.882	-1.56	0.268 (inactive)
COc1ccc([Si](C)(C)[C@@H]2[C@@H](CC(=O)N3CCC[C@H]3CO)O[C@]3(C(=O)N(Cc4cccc(I)c4)c4ccccc43)[C@H]2C)cc1	-0.423 (inactive)	-0.111	6.47 (inactive)	0.966 (inactive)	1.39 (inactive)	0.917 (inactive)	2.02	2.97 (inactive)	0.91 (inactive)	4.33	-1.08	1.24	-2.59	-2.92	-4.52	-0.646	-0.0158 (inactive)	-1.08	-1.48	-3.17 (inactive)
CCCCC(=C=CC[C@@H](O)c1ccc(CO)o1)CCO	0.702 (inactive)	0.459	2.3 (inactive)	0.631 (inactive)	0.399 (inactive)	0.208 (inactive)	0.126	2.35 (inactive)	1.49 (inactive)	1.3	1.48	-0.186	0.376	-0.277	0.275	0.761	0.618 (inactive)	0.0267	0.321	1.28 (inactive)
COC(=O)c1c(CC[C@@H](CO)NC(=O)N[C@H](Cc2ccccc2)Cn2cc(-c3ccccn3)nn2)oc(C(C)=O)c1C(=O)OC	-0.72 (inactive)	-0.194	27.1 (active)	12.7 (active)	0.729 (inactive)	1.41 (inactive)	0.032	-1.52 (inactive)	0.594 (inactive)	1.24	0.372	0.337	-0.362	0.258	-0.406	-0.607	-0.821 (inactive)	-0.0316	-0.131	-0.533 (inactive)
Cc1ccc(S[C@]2(C(=O)O)CC(=O)N(Cc3ccccc3C(F)(F)F)[C@@H]2c2ccc(CO)cc2I)cc1	-1.17 (inactive)	0.737	6.52 (inactive)	0.427 (inactive)	0.591 (inactive)	0.402 (inactive)	0.0721	1.63 (inactive)	-1.72 (inactive)	1.12	0.0342	-0.217	-0.742	-3.22	-1.5	-1.06	-0.438 (inactive)	-0.275	-1.48	0.834 (inactive)
C=C(CCCC)C(=O)CC[C@@H](OC(C)=O)c1ccc(CO)o1	0.0002 (inactive)	-0.0278	0.113 (inactive)	0.0176 (inactive)	-1.18 (inactive)	0.184 (inactive)	-0.0622	-1.23 (inactive)	-0.538 (inactive)	-2.37	-0.779	0.37	-0.293	0.0178	-0.878	-0.885	0.352 (inactive)	0.703	-0.179	-0.0655 (inactive)
OCCCC1=CC(C2CC2)N(Cc2cccc(OC(F)(F)F)c2)CC1 (stereo not given)	-0.469 (inactive)	-0.0813	1.82 (inactive)	0.539 (inactive)	0.982 (inactive)	0.675 (inactive)	0.473	-1.2 (inactive)	-0.822 (inactive)	-1.48	-0.346	0.643	0.43	-0.522	0.0997	0.64	0.319 (inactive)	0.48	0.572	1.83 (inactive)
